Only a selection was taken, and hits are over-represented in it overall.
Dicer inh = inhibitors of Dicer pre-microRNA processing, primary screen, biochemical, cat-ELCCA, chemiluminescence. Endoribonuclease Dicer (Homo sapiens), Q9UPY3. cat-ELCCA pre-miR-21 Dicer processing; active compounds read high. hit rate 6% among 47,000. AID 1347074, 2019. z-score at 25 µM; in the data active means z-score above about 3, passing the limit was not always enough;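 further: higher signal means more uncleaved substrate so more Dicer inhibition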
Target sequence (Q9UPY3 whole entry, looked up): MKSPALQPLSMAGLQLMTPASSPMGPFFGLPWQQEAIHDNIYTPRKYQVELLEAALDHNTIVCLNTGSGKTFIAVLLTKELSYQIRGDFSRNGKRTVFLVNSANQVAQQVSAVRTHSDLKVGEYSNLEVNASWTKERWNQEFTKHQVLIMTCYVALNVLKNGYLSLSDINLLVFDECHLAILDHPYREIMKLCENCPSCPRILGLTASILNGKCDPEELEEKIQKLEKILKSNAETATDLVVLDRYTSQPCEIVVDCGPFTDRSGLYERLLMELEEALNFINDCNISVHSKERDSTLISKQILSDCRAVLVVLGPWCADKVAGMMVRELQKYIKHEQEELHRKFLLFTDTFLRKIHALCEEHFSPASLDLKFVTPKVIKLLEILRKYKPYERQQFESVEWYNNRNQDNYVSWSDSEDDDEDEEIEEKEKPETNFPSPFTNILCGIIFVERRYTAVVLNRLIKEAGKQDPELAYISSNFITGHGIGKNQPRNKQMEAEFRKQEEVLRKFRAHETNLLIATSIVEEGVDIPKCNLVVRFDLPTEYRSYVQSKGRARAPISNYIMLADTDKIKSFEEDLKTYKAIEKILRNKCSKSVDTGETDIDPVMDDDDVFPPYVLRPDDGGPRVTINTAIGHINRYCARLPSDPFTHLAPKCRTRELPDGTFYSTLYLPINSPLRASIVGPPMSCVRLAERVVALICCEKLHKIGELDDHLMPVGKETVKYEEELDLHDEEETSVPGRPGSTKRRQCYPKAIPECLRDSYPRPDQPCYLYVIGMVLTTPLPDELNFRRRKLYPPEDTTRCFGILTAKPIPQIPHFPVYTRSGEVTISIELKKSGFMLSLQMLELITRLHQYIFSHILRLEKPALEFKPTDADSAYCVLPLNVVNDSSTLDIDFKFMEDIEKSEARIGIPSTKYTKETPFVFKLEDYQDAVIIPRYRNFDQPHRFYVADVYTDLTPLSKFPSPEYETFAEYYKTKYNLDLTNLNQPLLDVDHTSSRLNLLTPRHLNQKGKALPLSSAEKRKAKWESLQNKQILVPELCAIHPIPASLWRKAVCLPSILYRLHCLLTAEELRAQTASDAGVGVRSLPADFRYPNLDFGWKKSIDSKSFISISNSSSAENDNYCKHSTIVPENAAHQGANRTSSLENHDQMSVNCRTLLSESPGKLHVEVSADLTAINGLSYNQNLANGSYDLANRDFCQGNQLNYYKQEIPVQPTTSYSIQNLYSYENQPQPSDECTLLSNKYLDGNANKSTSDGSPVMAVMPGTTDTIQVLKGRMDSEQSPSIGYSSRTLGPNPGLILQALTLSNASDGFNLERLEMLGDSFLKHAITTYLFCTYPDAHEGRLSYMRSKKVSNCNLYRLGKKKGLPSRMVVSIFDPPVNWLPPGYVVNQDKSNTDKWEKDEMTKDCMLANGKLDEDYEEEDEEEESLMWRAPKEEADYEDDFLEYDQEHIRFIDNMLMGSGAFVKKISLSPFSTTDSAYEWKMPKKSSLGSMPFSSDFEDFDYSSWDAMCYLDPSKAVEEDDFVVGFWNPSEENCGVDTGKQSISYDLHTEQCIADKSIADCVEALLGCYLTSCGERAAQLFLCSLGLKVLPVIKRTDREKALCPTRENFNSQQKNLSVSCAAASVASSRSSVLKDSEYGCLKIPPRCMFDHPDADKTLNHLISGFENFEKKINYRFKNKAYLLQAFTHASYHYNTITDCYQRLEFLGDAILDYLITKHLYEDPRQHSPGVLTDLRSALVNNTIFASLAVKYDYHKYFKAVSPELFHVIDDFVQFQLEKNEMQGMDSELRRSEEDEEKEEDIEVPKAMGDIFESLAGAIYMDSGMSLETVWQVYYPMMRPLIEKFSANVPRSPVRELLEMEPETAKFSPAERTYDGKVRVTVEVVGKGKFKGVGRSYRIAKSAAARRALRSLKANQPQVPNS
Each line names hits and unclear results; the compound was inactive in the other large screens.

Cc1cccc(NC(c2cccnc2)c2ccc3cccnc3c2O)c1 (configuration not stated)	none
O=C(NCc1ccccn1)C1c2ccccc2Oc2ccccc21	Dicer inh 3.1
CC1CN(c2nc3ccccc3nc2SCC(=O)NC2CCCC2)CC(C)O1 (configuration not stated)	none
CC1=CC(C)(C)N(C(=O)c2ccc(F)cc2)c2cc3c(cc21)OCO3	Dicer inh 4.6
O=C(Oc1ccc(Cl)cc1)c1cccs1	none
CC(C)(C)C(=O)NNC(=O)c1cc2ncc(C(F)(F)F)cc2s1	none
O=C(NCc1cccnc1)C(=O)Nc1ccccc1Oc1ccc(Cl)cc1Cl	none
CNS(=O)(=O)Cc1ccc([N+](=O)[O-])cc1	none
Cc1cc(C)n(-c2c(Cl)cc(Cl)cc2Cl)n1	none
Cc1nnc(NC(=O)C2c3ccccc3Oc3ccccc32)s1	Dicer inh 4.9
COC(=O)c1sc(SC)c2c1CC(C)(C)C/C2=N/O	none
CC(C)(C)c1ccc(-c2cc(NS(=O)(=O)c3ccccc3)n[nH]2)cc1	none
CCCCCC(C)NC(=O)C1c2ccccc2Oc2ccccc21 (configuration not stated)	none
O=C(O)c1ccc(S(=O)(=O)Nc2ccc3oc(=O)sc3c2)cc1	none
Cc1cc(Nc2ccc(C)c(Br)c2)n2ncnc2n1	none
CCn1cc(C(=O)O)c(=O)c2cnc(N3CCN(C(=O)Nc4ccccc4)CC3)nc21	none
Cc1ccc(-c2oc3ccc(C)cc3c(=O)c2O)cc1	none
O=C(CSc1nncn1-c1ccc(C(F)(F)F)cc1)Nc1ccc(C(F)(F)F)cc1	none
O=C(CSc1nccc(-c2cccs2)n1)c1cc(-c2ccc(Cl)c(Cl)c2)no1	Dicer inh 4.02
Nc1ncnc2c1nc(N/N=C/c1c(Cl)cccc1Cl)n2[C@H]1O[C@@H](CO)[C@H](O)[C@@H]1O	none
Cc1ccc(N2C(=O)SC(Nc3ccc(C(=O)O)cc3)C2=O)cc1 (configuration not stated)	Dicer inh 5.4
O=[N+]([O-])c1cc(Cl)c(-n2cccc2)cc1Oc1ccc(Cl)cc1	none
CCSCCOC(=O)C1=C(C)NC2=C(C(=O)CC(c3cccs3)C2)C1c1ccc(O)c(OC)c1 (configuration not stated)	Dicer inh 5.37
Cn1nc2c3ccccc3n(CC(=O)c3ccc(Br)cc3)c2nc1=S	none
FC(F)(F)c1ccc(N2CCCN(C(=S)NC3CCCCCCC3)CC2)nc1	none
Clc1cccc(Cl)c1CO/N=C1\CSCc2ccccc21	none
N/C(CSc1cccs1)=N\OC(=O)Nc1ccccc1	none
CCOC(=O)c1c(C)c(=O)oc2c1c(=O)[nH]n2-c1ccccc1	none
CC(/C=C/c1ccccc1)=N\OC(=O)NC(C)C	none
COc1ccc2c(c1OC)C(=O)OC2NC(=O)c1cnn(-c2ccccc2)c1N (configuration not stated)	none
CC(C)(C)C1CCc2oc3ccc(NS(=O)(=O)c4ccc(C(=O)O)cc4)cc3c2C1 (configuration not stated)	Dicer inh 4.2
CCOc1ccc(S(=O)(=O)Nc2cnc3ccccc3c2)cc1	none
O=C(c1cc(O)c(O)c([N+](=O)[O-])c1)c1ccccc1F	none
CCn1c(C)[n+](CC(O)COc2ccc(F)cc2)c2ccccc21 (configuration not stated)	none
Cc1ccccc1C1CC(=O)c2c(ccc3ccccc23)N1 (configuration not stated)	none
CSc1sc(-c2ccno2)c(-c2ccccc2)c1C#N	none
O=C1NS(=O)(=O)c2ccc(Cl)cc2Sc2ccccc21	none
O=C(CC1(O)C(=O)Nc2ccc(Br)cc21)c1ccc2ccccc2c1 (configuration not stated)	none
CCn1cc(C(=O)O)c(=O)c2cnc(N3CCCC3)nc21	Dicer inh 4.5
CC(C)c1cc(Oc2ccc([N+](=O)[O-])cn2)cc(C(C)C)c1	none
C=CCn1c(SCC(=O)c2ccccc2)nc2sc3c(c2c1=O)CCC(C)C3 (configuration not stated)	none
c1ccc(-c2nn3c(-c4ccccc4)nnc3c3ccccc23)cc1	Dicer inh 4.55
CCCCNC(=O)NS(=O)(=O)c1cc(Cl)sc1Cl	none
CC1(C)CC(=O)c2c(S(C)(=O)=O)sc(Br)c2C1	none
Cc1ccc(S(=O)(=O)N2CCCCC2)cc1-c1nnc2c3ccccc3c(C)nn12	none
O=C1C2C3c4ccccc4C(c4ccccc43)C2C(=O)N1c1ccccc1 (configuration not stated)	none
COC(=O)c1cc(Cl)cc(Cl)c1-c1c(Cl)cc(Cl)cc1C(=O)OC	none
Cc1onc(-c2ccccc2)c1CSc1n[nH]c(=O)n1Cc1ccco1	none
NC(=O)CSc1nc2ccccc2c(=O)[nH]1	none
CCOC(=O)CC(=O)CSc1nc(C)c2cc(OCC)ccc2n1	none
CC(C)c1ccc(C2/C(=C(/O)c3ccc(F)cc3)C(=O)C(=O)N2c2nncs2)cc1 (configuration not stated)	none
CS(=O)(=O)c1sc(Br)c2c1C(=O)CCC2	Dicer inh 4.39
c1ccc(-c2cc3nccc(-c4ccccc4)n3n2)cc1	none
CCCN1C(=O)C2(/C(=C(/O)c3ccc(F)cc3)C(=O)C(=O)N2CCCOC)c2ccccc21 (configuration not stated)	Dicer inh 3.6
O=C(COC(=O)c1cc(Cl)ccc1O)c1ccc(-c2ccccc2)cc1	Dicer inh 6.1
Cc1cc(C)c(N=C2SCC(=O)N2Cc2ccco2)c(C)c1	Dicer inh 4.8
CNS(=O)(=O)c1ccc(C)c(-c2nnc3c4ccccc4c(C)nn23)c1	Dicer inh 4.5
CC1CN(c2nc3ccccc3nc2SCC(=O)NC2CCCCC2)CC(C)O1 (configuration not stated)	none
C=CCc1cccc(CNc2nc3ccccc3n2CC)c1O	Dicer inh 6.9
Cc1cc(C)c(C#N)c(Nc2ccc(F)cc2)n1	none
Cc1nn(-c2ccccc2)c2c1C1(C)CC(C)(O2)c2c(C)nn(-c3ccccc3)c2O1	none
CCC(C)NCCS(=O)(=O)c1ccc(Cl)cc1 (configuration not stated)	none
COc1ccc(/C(O)=C2\C(=O)C(=O)N(CCCn3ccnc3)C2c2ccc(F)cc2)cc1 (configuration not stated)	none
CCCCN(C(C)C)S(=O)(=O)c1ccc(C)cc1	none
CCOC(=O)c1c(C)oc2cc(Cl)c(O)c(CN(C)C)c12	none
Cn1c2c(c3ccccc31)/C(=N/O)CCC2	Dicer inh 3.9
Cc1onc(-c2c(Cl)cccc2Cl)c1C(=O)Nc1ccccc1[N+](=O)[O-]	none
COc1ccc(Nc2nc(-c3ccncc3)cs2)cc1	none
CC(=O)Nc1nc2ccccc2n1CCN(C)C	none
Cc1ccccc1/C=C(\C#N)C(=O)OC(C)(C)C	none
Cc1cc2n(n1)C(c1ccc3c(c1)OCO3)Nc1c(C)cccc1-2 (configuration not stated)	Dicer inh 3.1
COc1ccc(C2CC(=O)C3=C(C2)Nc2ccccc2NC3c2ccc(F)cc2)cc1 (configuration not stated)	none

Source: PubChem BioAssay
